The results in this text go back to PubChem BioAssay (NCI).

This is part of a sample that, as a whole, favours compounds with a hit. Of some 83,000 tested, about 20% had one in any assay.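 How to read the values: 0–100, growth inhibition (40 = 60% inhibited); 0, no net growth; -100 to 0, cell death (-40 = 40% of starting cells died; -100 = all dead).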 A number with no mark means an inactive call. The source made the active and inactive calls. The calls were made as follows: active = growth percent below 10; inactive = the rest.

The assay deals with HL-60(TB) leukemia. Put plainly: NCI-60 one-dose screen, 48 h (100 = growth as untreated, 0 = no growth, -100 = all killed). To be noted: 10 µM unless noted.
Consider `O=C1Nc2cc(-c3ccc(O)cc3)ccc2/C1=C/c1ccc[nH]1`, for which the growth is -8.12% (active). Take `COC(=O)CCC/C=C\C[C@H]1C=CC(=O)/C1=C/C[C@@H](O)C/C=C\CC(F)(F)F`: the growth is 1.03% (active).

For the molecule `CCOC(=O)c1cc(/C(=N\O)c2cc(OC)c(OC)c(OC)c2)n2cc(C)cc(C)c12`, the growth was 9.42% (active). Take `COS(=O)(=O)CCN(CCOS(C)(=O)=O)S(C)(=O)=O`: the growth is 82.9%. On to `O=C(Nc1ccc(Nc2cc(Nc3ccccc3)ncn2)cc1)Nc1cc(C(F)(F)F)ccc1F`, for which the growth is 106%. Regarding `O=C(COc1cccc(/C=C2\CSc3ccccc3C2=O)c1)Nc1nccs1`, the growth is -76.3% (active). Under `CC1=C([Se]CC(OC(=O)[C@@H](CO)NC(=O)OC(C)(C)C)C(=O)NC(C)(C)C)C(=O)c2ccccc2C1=O` (stereo not given in full) stands -36.2% (active); under `c1ccc([Se]CCCN2CCN(CCC[Se]c3ccccc3)CC2)cc1`, 105%. Regarding `O=C1c2c[n+](Cc3ccccc3)ccc2-c2nc3ccccc3c3ccnc1c23`, the growth is -29.6% (active). Turning to `Cc1cccc(NC2=C(Cl)C(=O)c3nc(C)ccc3C2=O)c1`, the growth was -14.9% (active). The value for `Cc1ccc(NC(=O)N2CCCCC2)cc1[N+](=O)[O-]` was 104%.

As for `FC(F)(F)c1ccc(/C=N/Nc2nnc3n2N=C(c2ccc(Cl)cc2)CS3)cc1`, the growth is 93.3%. The value for `COc1cc(-c2nc(Nc3nc4ccccc4s3)[nH]c(=O)c2C#N)cc(OC)c1O` was 98%; that for `COc1cc(CSc2nc3ccc(Cl)cc3c(=O)n2-c2ccccc2)cc(OC)c1OC` was 90.8%. `CCn1cnc2c1c(=O)[nH]c(=O)n2CC1CCC(CNS(=O)(=O)c2ccc(OC3CCOCC3)c(F)c2)CC1` (stereo not given): the growth is 13.2%. As for `COc1cc(/C=C2\CCC/C(=C\c3cc(CN4CCCC4)c(O)c(OC)c3)C2=O)cc(CN2CCCC2)c1O`, the growth was 5.18% (active). The value for `COc1ccc(C(=O)c2cc(OC)c(OC)c(OC)c2OC)cc1O` was 25.2%; that for `CCc1nc2ccc(Cc3ccc(C(=O)NO)cc3)cc2c(=O)n1CCc1ccccc1` was -20.3% (active); that for `Cc1cc(N2CCN(CCNc3ccnc4cc(Cl)ccc34)CC2)nc(N2CCOCC2)n1` was 44.8%. For `CCN(c1cc(-c2ccc(CN3CCC(/C=C/S(=O)(=O)c4ccccc4)CC3)cc2)cc(C(=O)NCc2c(C)cc(C)[nH]c2=O)c1C)C1CCOCC1`, the growth is 23.4%. For the molecule `Cc1cc(C)n(-c2nc(-c3cccs3)c(C#N)c(=O)[nH]2)n1`, the growth is 94.4%. The value for `COc1ccc(-c2cc(=O)c3c(OC)c4ccoc4cc3o2)cc1` was 117%; that for `C=C1C(=O)O[C@H]2[C@H]1CC/C(COC(=O)/C=C\C(=O)NCc1ccc(Cn3c(=O)sn(-c4ccc(OC)cc4)c3=O)cc1)=C\CC[C@@]1(C)O[C@@H]21` was -35.8% (active); that for `O=C(NN1C(=O)c2cc(C(=O)O)c(C(=O)O)cc2C1=O)c1ccncc1` was 109%. Under `O=C(N=Nc1c(O)[nH]c2ccccc12)c1oc2ccccc2c1CN1CCN(c2ccccc2)CC1` stands 49.8%; under `COc1cc2c(cc1OCCCN1CCN(CCCOc3cc4c(cc3OC)C(=O)N3CC(F)(F)C[C@H]3C=N4)CC1)N=C[C@@H]1CC(F)(F)CN1C2=O`, 15.7%.

Consider `O=C(Oc1ccc(CCl)cc1)c1ccccc1`, for which the growth was -44.6% (active). For the molecule `COc1cc(/C=C/C(=O)c2c(C)n([O-])c3cc(C)c(C)cc3[n+]2=O)cc(OC)c1OC`, the growth was 32.9%. Under `COc1ccc(/C=C(\C#N)c2cc(OC)c3c(c2)OCO3)cc1` stands -1.4% (active); under `Cc1nn(-c2ccccc2)c(/N=C/N(C)C)c1/C=C/C(=O)c1ccc(Cl)cc1`, 76.3%; under `CSc1nc2c(c(=O)n1C)C1(C(=O)N(Cc3ccccc3)c3ccccc31)c1c(nc(SC)n(C)c1=O)N2`, 73.4%.

For the molecule `COc1ccc(/C=N\NC(=O)c2ccc3nc(-c4ccc(Cl)cc4)[nH]c3c2)cc1`, the growth is 96.3%. The value for `O=c1oc2ccccc2cc1-c1csc(N=Nc2c(O)[nH]c3ccc(Br)cc23)n1` was 106%; that for `CC(C)(C)c1cc(C(C)(C)c2ccccc2)cc(Cc2cc(C(C)(C)c3ccccc3)cc(C(C)(C)C)c2O)c1O` was 112%; that for `C=C(C)[C@@H]1CC[C@]2(COCCC#N)CC[C@]3(C)[C@H](CC[C@@H]4[C@@](C)(CCCNCCC#N)[C@H](C(=C)C)CC[C@]43C)[C@@H]12` was -16.2% [100 µM] (active). The value for `O=C1/C=C/[C@@H](O)[C@@H]2C[C@@H](O)C[C@H]2/C=C/CCC[C@H](CCOCc2ccccc2)O1` was 0.107% (active); that for `O=[N+]([O-])c1ccc(C2CC(c3ccccc3)=Nc3ccccc3S2)cc1` (stereo not given) was 36.1%; that for `CCCCC/C(C=C(C#N)C#N)=C/c1ccccc1` was 6.33% (active). Under `O=S(=O)(NCCNc1nccc(-c2c(-c3cccc(O)c3)nc3occn23)n1)c1ccc(Br)cc1` stands 18%; under `CCCSC1=NC2C(N(CC)C(=O)N2CC)N1/N=C/C=C/c1ccccc1[N+](=O)[O-]` (stereo not given), -29.8% (active).
